Data: PubChem BioAssay AID652054 (National Center for Advancing Translational Sciences (NCATS), 2013)
Out of some 360,000 compounds screened, about 9,100 (2.5%) were called active. Roughly 4% stayed inconclusive and do not appear here. Cut-off read from the data, not from the text of the source: active = max response below about -50%; inconclusive = no clear call, values can overlap the other calls; inactive = above that. For the sample, actives were picked, then their nearest neighbours and some compounds at random.

These compounds were tested against D(3) dopamine receptor (Homo sapiens) (UniProt P35462) (assay: qHTS of D3 Dopamine Receptor Antagonist: qHTS). Details: D3R cells, DiscoveRx beta-arrestin luminescence, antagonist mode; active compounds read low.
D(3) dopamine receptor (Homo sapiens), sequence (P35462 whole entry, looked up): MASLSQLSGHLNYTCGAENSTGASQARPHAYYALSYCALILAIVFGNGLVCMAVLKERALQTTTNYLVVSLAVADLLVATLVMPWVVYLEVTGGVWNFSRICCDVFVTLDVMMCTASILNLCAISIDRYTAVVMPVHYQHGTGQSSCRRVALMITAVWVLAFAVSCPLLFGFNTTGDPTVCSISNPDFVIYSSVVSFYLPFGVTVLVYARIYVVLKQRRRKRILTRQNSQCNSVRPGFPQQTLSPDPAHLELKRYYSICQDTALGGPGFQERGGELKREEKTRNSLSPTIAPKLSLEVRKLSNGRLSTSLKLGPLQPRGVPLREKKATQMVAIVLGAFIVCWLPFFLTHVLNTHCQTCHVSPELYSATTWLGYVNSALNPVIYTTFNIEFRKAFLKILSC
Excerpt: D3 DARs represent a very important target for the treatment of several neuropsychiatric disorders. Indeed, one of the most promising therapeutic applications for the D3 DAR is in the area of addiction and related disorders. […] These findings have been observed with a number of addictive substances including cocaine, amphetamine, nicotine, and alcohol. […] Antagonism of the D3 DAR may also be therapeutic in the treatment of schizophrenia or psychosis. […] Since the D3 DAR is expressed in areas of the CNS associated with the control of mood and emotion, it has been hypothesized that selective antagonism of the D3 DAR may be effective in treating psychosis without inducing the motor side effects typically seen with D2 DAR antagonists.
This part of the project aims to discover novel antagonist.
NIH Chemical Genomics Center [NCGC]
NIH Molecular Libraries Probe Centers Network [MLPCN]
Assay Submitter (PI): David Sibley, NINDS
Freshly passaged cells are plated in 1536 well white, solid bottom plates at a density of 1500 cells/well in 3microl of complete media. After an overnight incubation at 37 degrees C in 5% CO2, cells are loaded with 23nl of test compound from the compound library (as well as dopamine controls) using a 1536 pintool and incubated at 37 degrees C for 90 minutes. Two microliters of DiscoveRx reagent is then added to all cells, and they are incubated for an additional 30 - 60 minutes at room temperature. Following incubation, luminescence is measured on a ViewLux CCD-based luminometer reader using a 20 sec exposure time.
% is set by controls: 0 for no effect and ±100 for the full control effect.

SMILES	max response, negative = inhibition
O=C(NNS(=O)(=O)Cc1ccccc1)c1ccc([N+](=O)[O-])cc1	-19% (inactive)
CCN1CCN(CCCCOc2ccccc2F)CC1	-71.5% (active)
O=C(COC(=O)c1cccc(Cl)c1Cl)NC1CCCCCC1	-13.8% (inactive)
Cc1ccc(CN2CCN(Cc3ccc(OCCO)cc3)CC2CCO)o1 (stereo not given)	4.23% (inactive)
CN=C1C=C/C(=N/N=c2\ccn(O)cc2C)C=C1C	-67.8% (active)
CC1(C(=O)NCC2CCOCC2)Cc2c(-c3cccc(C(N)=O)c3)ccnc2O1 (stereo not given)	-8.42% (inactive)
Cc1cccc(C(=O)C(O)(c2ccccc2)C2CCCCC2=O)c1 (stereo not given)	6.43% (inactive)
CC[C@]12c3[nH]c4ccc(Cl)cc4c3CCN1C(=O)[C@@H](CC(=O)NCCN1CCOCC1)C[C@@H]2C(=O)N1CCN(C(=O)C2CC2)CC1	6.27% (inactive)
CCN(c1ccccc1)S(=O)(=O)c1cc(C(=O)NCc2ccccn2)ccc1C	4.76% (inactive)
CC(=O)Nc1cc(-c2ccccc2N(C)C)cn2c(-c3ccc(F)c(Cl)c3)cnc12	-55.6% (active)
CC[C@@]12C(=O)N(c3ccccc3)C(=O)N1[C@H](c1ccc(Br)cc1)[C@@H]1C(=O)N(C(C)(C)C)C(=O)[C@@H]12	-54% (active)
COc1cc(CN2CC(C)CC(C)C2)cc([N+](=O)[O-])c1O (stereo not given)	17.6% (inactive)
CN(CC(=O)NC1CCN(Cc2ccccc2)CC1)S(=O)(=O)c1ccc(Cl)s1	-58.6% (active)
COC(=O)CCNC(=O)c1ccc2[nH]c(C)c(C)c2c1	-22.3% (inactive)
CC(C)(C(=O)N1CCC1(C)C(=O)NS(=O)(=O)c1ccc(Br)cc1)c1ccccc1 (stereo not given)	11.9% (inactive)
CC1(C(=O)NS(=O)(=O)c2ccccc2)CCN1C(=O)c1ccccc1 (stereo not given)	10.2% (inactive)
CCCCC(=O)N(C)c1c(CC)nc2c(OCc3ccc(S(C)(=O)=O)cc3)cccn12	0% (inactive)
COC(=O)[C@]12CCCCC=C1N(CCC1=CCCCC1)C(=O)[C@H](CC(=O)N1CCSCC1)C2	-7.56% (inactive)
COc1ccccc1CNC(=O)CCn1c(=O)sc2ccccc21	-166% (active)
CCc1nc2c(OCc3ccc(C(=O)OC)cc3)cccn2c1N(C)C(=O)C(C)C	-12.4% (inactive)
O=C(NCc1cccnc1)c1ccc2nc([C@@H]3O[C@H](CO)[C@H](O)[C@H](O)[C@H]3O)[nH]c2c1	40.4% (inactive)
CCc1cccc(C)c1NC(=O)COC(=O)CC1CCCC1	-10.7% (inactive)
CC1(C(=O)NS(=O)(=O)c2ccc(C#N)cc2)CCN1C(=O)CC1CCCC1 (stereo not given)	-19% (inactive)
COC(=O)c1c(NC(=O)c2c(Cl)cnn2C)sc(C)c1C	11.6% (inactive)
COc1ccccc1CN1CCCC(N2CCN(c3ccc(F)cc3)CC2)C1 (stereo not given)	4.28% (inactive)
COc1cccc(-c2nc(CS(=O)CC(=O)NCc3ccc(F)cc3)c(C)o2)c1 (stereo not given)	-12.9% (inactive)
Cc1cccc(-n2c(O)c(C=Nc3ccccc3N)c(=O)[nH]c2=O)c1	-114% (active)
NC(c1csc(NC(=O)Nc2cccc(C(F)(F)F)c2)n1)C1CCCCC1 (stereo not given)	13.3% (inactive)

SMILES	max response, negative = inhibition
CCOc1cc(CNCc2ccccn2)ccc1OCC(=O)NC(C)(C)C	-58.7% (active)
OC[C@@H]1CN(Cc2ccc3c(c2)OCO3)C[C@H](n2cnc3c(NCc4ccco4)ncnc32)O1	-5.45% (inactive)
CN(c1ccc(C(=O)N2CCc3ccccc3C2)cc1)S(C)(=O)=O	30.4% (inactive)
O=C(c1ccc(-c2ccccc2)cc1)C1CCCN(C(=O)c2cncs2)C1 (stereo not given)	-57.7% (active)
Cc1nn(CCOc2ccccc2)c(=O)n1-c1ccccc1F	-0.664% (inactive)
COc1ccc(C(C)(O)c2nc(-c3ccc(C)c(C)c3)cs2)cc1 (stereo not given)	-20.6% (inactive)
Nc1nc2c(ncn2[C@@H]2O[C@H](CNS(=O)(=O)N3CCc4ccccc4C3)[C@@H](O)[C@H]2O)c(=O)[nH]1	4.77% (inactive)
COc1ccc(CN2CCN(C(=O)c3cc(C4CC4)nn3-c3ccccc3)CC2)cc1F	-50% (active)
CCOC(=O)CNC(=O)CSc1nnc(-c2cccc(OC)c2)n1CC	0% (inactive)
Cc1ccccc1N1CCN(S(=O)(=O)c2ccc3ccccc3c2)CC1	-28.5% (inactive)
O=C(c1cccc(Cl)c1)N1CCN(Cc2ccccc2)CC1	7.13% (inactive)
CCc1ccc(N(CC)c2ncnc3nc[nH]c23)cc1	-11.5% (inactive)
CCCC(=O)N1CCC1(C)C(=O)NS(=O)(=O)c1ccc(Cl)cc1 (stereo not given)	3.58% (inactive)
C[C@H]1CN([C@@H](C)CO)C(=O)CCCn2nncc2CO[C@@H]1CN(C)S(=O)(=O)c1cccc(C#N)c1	12.3% (inactive)
O=C(Nc1ccc(Cl)cc1)C1Cc2c(-c3ccc4c(c3)OCO4)ccnc2O1 (stereo not given)	-10.5% (inactive)
Cc1ccc(C(=O)NC2CC(C)(C)NC(C)(C)C2)c(C)c1	39.4% (inactive)
CC1(C(=O)Nc2ccc3c(c2)OCCO3)CCN1C(=O)Cc1cc(F)ccc1F (stereo not given)	26.4% (inactive)
COCCNc1ncnc2c1ncn2[C@H]1CN(CCN2CCOCC2)C[C@@H](CO)O1	-14.7% (inactive)
Cc1ccc(NC(=O)C2CCCN2S(=O)(=O)c2cccc3cccnc23)c(C)c1 (stereo not given)	9.44% (inactive)
CCOC(=O)C(=CNc1cccc(C)n1)C(=O)OCC	-3.11% (inactive)
CCOC(=O)c1cnn2c(SC)ncnc12	-12.7% (inactive)
C=CCN1CCN(c2ccncc2S(=O)(=O)N2CCN(C)CC2)CC1	26.6% (inactive)
CCOC(=O)C=Cc1ccc(C(=O)OCC)[nH]1	20.2% (inactive)
O=C1Nc2ccccc2-n2nnnc2C1N1CCN(c2cccc(C(F)(F)F)n2)CC1 (stereo not given)	11.4% (inactive)
Cc1cccc(C(=O)NC(=S)N(C)C2CCCCC2)c1	-4.93% (inactive)
COc1cc(CC(=O)NCc2cccs2)cc(OC)c1OC	-6.25% (inactive)
O=C(O)c1cccc(NC(=O)c2cc(-c3cccc(Cl)c3)nc3ccccc23)c1	14.5% (inactive)
